Compounds without any hit were thinned out: in the full panel of roughly 83,000, 20% have a hit.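 Cell lines were cultured in 96-well plates, exposed to a single compound concentration, and assessed for percent growth 48 hours later.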 A number with no mark means an inactive call. The source made the active and inactive calls. How the source made its calls: active means growth percent below 10; inactive means the rest.
These compounds were tested on LOX IMVI melanoma (assay: NCI-60 one-dose screen, 48 h (100 = growth as untreated, 0 = no growth, -100 = all killed)). Details: 10 µM.

Row | SMILES | growth
1 | O=C(Cn1cc(CSc2nnc3oc4ccccc4n23)nn1)Nc1ccc(Br)cc1 | 54.9%
2 | CN1CCN(c2ccc(Nc3nc(N4CCN(S(=O)(=O)c5ccc(F)cc5)CC4)c4sccc4n3)cc2)CC1 | -91.7% (active)
3 | COc1ccccc1NCc1ccc(CO)n1-c1ccc(C)cc1 | 86.5%
4 | CC(=C(c1ccc(OCCCN(C)C)cc1)c1ccc(OCCCN(C)C)cc1)c1ccccc1 | -100% (active)
5 | CN1CCN(c2ccc(Nc3nc(NCCCNC(=O)c4ccccc4)c4sccc4n3)cc2)CC1 | 16%
6 | CCCCCc1ccc(S(=O)(=O)N(C(C)=O)c2cc(-c3csc(N(C)C(C)=O)n3)ccc2N2CCN(C)CC2)cc1 | -99.8% (active)
7 | C=C1CC[C@H](C(=C)C)[C@H]2C=C(C)C(=O)C3=C(C(=O)[C@@](C)(O)C3)[C@H]12 | -75.9% (active)
8 | CC(=O)Nc1nc(-c2ccc(N3CCN(C)CC3)c(NS(=O)(=O)c3cccc4c(N(C)C)cccc34)c2)cs1 | -35.6% (active)
9 | CNC(=O)c1cccc(N2CCc3c2ccc(NC(=O)Nc2ccc(N4CCN(C)CC4)c(C(F)(F)F)c2)c3F)c1 | -100% (active)
10 | CN1CCN(c2ccc(Nc3nc(N4CCN(S(=O)(=O)c5ccc(Cl)cc5)CC4)c4sccc4n3)cc2)CC1 | -90.1% (active)
11 | CC1(C)CC[C@]2(C(=O)NCCCNCCCCNCCCN)CC[C@]3(C)C(=CC[C@@H]4[C@@]5(C)Cc6c([nH]c7ccccc67)C(C)(C)[C@@H]5CC[C@]43C)[C@H]2C1 | 92.6%
12 | C=CC(=O)Nc1nc(-c2cccc(NS(=O)(=O)c3cccc4c(N(C)C)cccc34)c2)cs1 | -95.2% (active)
13 | COC1CC(Cn2cc(COc3ccc4ccc(=O)oc4c3)nn2)C(OCc2ccccc2)C(OCc2ccccc2)C1OCc1ccccc1 (stereo unspecified) | 99.4%

Each compound was assayed on SK-MEL-28 melanoma in the same assay as above. Details: 10 µM.

Row | SMILES | growth
14 | Cc1ccc(C(=O)NCCCNc2nc(Nc3ccc(N4CCN(C)CC4)cc3)nc3ccsc23)cc1 | -70.3% (active)
15 | O=C(c1ccc(-n2c(=O)[nH]c3ccccc3c2=O)cc1)N1CCOCC1 | 108%
16 | O=S(=O)(c1ccc(Cl)cc1)c1nc(-c2ccccc2)oc1S(=O)(=O)c1ccc(Cl)cc1 | 104%
17 | Cc1ccc(C(C)C)cc1NC(=O)c1ccccc1N(C)C | 92.9%
18 | COc1ccc2[nH]c(O)c(N=NC(=O)COc3ccc(NC(=O)Nc4ccc(Cl)c(Cl)c4)cc3)c2c1 | -59.8% (active)
19 | COc1cccc(-c2nn(-c3ccccc3)cc2-c2ccnc(NCCCNC(=O)Nc3ccc(F)cc3)c2)c1 | -3.54% (active)
20 | CN1CCN(c2ccc(Nc3nc(NCCCNC(=O)c4ccc(F)cc4)c4sccc4n3)cc2)CC1 | -45.3% (active)
21 | CC1(C)CC[C@]2(C(=O)Nc3ccccc3)CC[C@]3(C)C(=CC[C@@H]4[C@@]5(C)CC[C@H](N)C(C)(C)[C@@H]5CC[C@]43C)[C@H]2C1 | 109%
22 | C[C@H]1[C@H](C)CC[C@]2(COC(=O)CCC(=O)NCC#CCN3CCNCC3)CC[C@]3(C)C(=CC[C@@H]4[C@@]5(C)CCCNC(C)(C)[C@@H]5CC[C@]43C)[C@H]12 | -26.5% (active)
23 | O=C(Nc1ccncc1)c1ccc(-n2c(=O)[nH]c3ccccc3c2=O)cc1 | 104%
24 | Cc1ccc(C(C)C)cc1NC(=O)c1ccccc1O | 31.1%
25 | CCCS(=O)(=O)c1oc(-c2ccc(F)cc2)nc1S(=O)(=O)c1ccc(F)cc1 | -98.7% (active)
26 | CN(C)c1cccc2c(S(=O)(=O)Nc3cccc(-c4csc(NC(=O)CCCCCN5CCN(c6cc7c(cc6F)C(=O)N(C6CCC(=O)NC6=O)C7=O)CC5)n4)c3)cccc12 (stereo unspecified) | 104%
27 | CC(=C(c1ccc(OCCN2CCCCC2)cc1)c1ccc(OCCN2CCCCC2)cc1)c1ccccc1 | -93.9% (active)
28 | CC[C@@]1(O)C(=O)OCc2c1cc1n(c2=O)Cc2c-1nc1cc(F)c(C)c3c1c2[C@@H](N)CC3 | -15.7% (active)
29 | O=C(Cn1cc(CSc2nnc3oc4ccccc4n23)nn1)Nc1cccc(Cl)c1 | 81.5%
30 | C=C(C)[C@@H]1CC[C@]2(C(=O)OC)CC[C@]3(C)[C@H](CC[C@@H]4[C@@]5(C)CC[C@H](N)C(C)(C)[C@@H]5CC[C@]43C)[C@@H]12 | -100% (active)
31 | COc1ccc(-c2nc(S(=O)(=O)c3ccc(C)cc3)c(S(C)(=O)=O)o2)cc1 | -98.2% (active)
